The text below walks through data of PubChem BioAssay.

For part of these data: Measured potencies and affinities stand elsewhere. The source made the active and inactive calls.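 How the source made its calls, unless noted: active means dose curve with midpoint inside tested range, moderate steepness, plateau gap beyond fit error, low compound glow and bead-link interference; inactive means the rest.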

In assay [1] the target is Cell division control protein 42 homolog (Homo sapiens) (UniProt P60953). Description: inhibition of fluorescent GTP binding to constitutively active Cdc42 – biochemical, multiplex bead flow cytometry, Bodipy-FL-GTP, dose response (AID 1333;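 active means fitted half-maximal concentration within the tested dose range, moderate curve steepness, a statistically real signal drop, and little compound fluorescence or tag-binding interference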).
Sequence of Cell division control protein 42 homolog (Homo sapiens) (P60953 whole entry, looked up): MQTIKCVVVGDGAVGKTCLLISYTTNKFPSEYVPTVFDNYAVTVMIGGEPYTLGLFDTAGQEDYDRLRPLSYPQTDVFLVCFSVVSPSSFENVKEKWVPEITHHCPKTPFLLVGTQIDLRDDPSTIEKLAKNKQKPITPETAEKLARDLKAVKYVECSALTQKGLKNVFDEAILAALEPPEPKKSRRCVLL
The target is the same in assay [2]. Briefly: inhibition of fluorescent GTP binding to wildtype Cdc42 – biochemical, multiplex bead flow cytometry, Bodipy-FL-GTP, dose response (AID 1334;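 active means fitted half-maximal concentration within the tested range, moderate curve steepness, significant signal drop, and little compound fluorescence or bead-linkage interference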). The note with it: bead-based flow cytometry, Bodipy-FL-GTP binding to GST-Cdc42; at 100 µM (top of the series) unless noted.
The target of assay [3] is GTPase HRas (Homo sapiens) (UniProt P01112). Description: Ras wt fluorescent GTP loading blockade – biochemical, wildtype, multiplex bead flow cytometry, dose response (AID 1335;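 active means fitted half-maximal concentration within 10 nM to 100 µM, steepness 0.5 to 2, significant signal drop, low assay interference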). Particulars: bead-based flow cytometry, Bodipy-GTP binding to GST-Ras; at 100 µM (top of the series) unless noted. In general terms: In flow cytometry, cells or beads pass a laser one at a time.
Sequence of GTPase HRas (Homo sapiens) (P01112 whole entry, looked up): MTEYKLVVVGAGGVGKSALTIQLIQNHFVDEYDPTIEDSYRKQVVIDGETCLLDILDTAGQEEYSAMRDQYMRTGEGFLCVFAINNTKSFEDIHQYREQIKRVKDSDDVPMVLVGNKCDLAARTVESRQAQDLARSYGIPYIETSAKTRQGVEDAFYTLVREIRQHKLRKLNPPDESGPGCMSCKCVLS

The test system of assay [4] is Ras-related protein Rab-7a (dog), GTP binding. Description: blockers of fluorescent GTP binding to Rab7 – biochemical, wildtype, multiplex bead flow cytometry, dose response (AID 1336; call rule not given here).
For assay [5], the target named is Ras-related C3 botulinum toxin substrate 1 (Homo sapiens) (UniProt P63000). Description: inhibition of wildtype Rac1 nucleotide loading – biochemical, multiplex bead flow cytometry, dose response (AID 1340). The note with it: GST-Rac1 beads, Bodipy-FL-GTP binding; at 100 µM (top of the series) unless noted.
For assay [6], the target named is GTPase HRas (Homo sapiens) (UniProt P01112). Briefly: blockade of GTP loading onto mutant Ras – biochemical, activated mutant, multiplex bead flow cytometry, dose response (AID 1341;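 active means dose-response curve with midpoint inside the tested range, moderate steepness, significant amplitude and little compound fluorescence or bead-attachment interference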;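 further: GST-tagged constitutively activated Ras mutant immobilized on beads and multiplexed with other GTPases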).

With `Nc1cccc(S(=O)(=O)c2cccc(N)c2)c1`, the call in assay [1], in assay [4] and in assay [6] was inactive. The compound further had a fluorescence, percent of control (lower = inhibition) in assay [2] of 96.8%. Also, the GTP binding, percent of control in assay [3] is 150%. In assay [5], this compound registered a GTP binding signal, raw median fluorescence (lower = inhibition) (MCF (arbitrary fluorescence units)) of 191.
Consider `O=C(CN1C(=O)S/C(=C/c2cccnc2)C1=O)N1CCOCC1`, for which the compound was classed as inactive in assay [1], in assay [4] and in assay [6]. Also, the fluorescence, percent of control (lower = inhibition) in assay [2] turned out to be 54.1%. The GTP binding, percent of control in assay [3] amounted to 68.5%. Moreover, the GTP binding signal, raw median fluorescence (lower = inhibition) (MCF (arbitrary fluorescence units)) in assay [5] turned out to be 221.
As to `O=C(O)c1ccccc1SCc1ccc2c(c1)OCO2`, the compound was classed as inactive in assay [1], in assay [4] and in assay [6]. The fluorescence, percent of control (lower = inhibition) in assay [2] turned out to be 71%. Besides, in assay [3], the GTP binding, percent of control is 79.2%. Besides, in assay [5], the GTP binding signal, raw median fluorescence (lower = inhibition) (MCF (arbitrary fluorescence units)) is 0.
For the compound `Cc1ccc(C)c(CSc2ncccc2C(=O)O)c1`, the compound was classed as inactive in assay [1], in assay [4] and in assay [6]. In addition, the fluorescence, percent of control (lower = inhibition) in assay [2] amounted to 64.5%. The GTP binding, percent of control in assay [3] amounted to 73.7%. The compound further returned a GTP binding signal, raw median fluorescence (lower = inhibition) (MCF (arbitrary fluorescence units)) in assay [5] of 222.
As to `CCOc1ccc(NCc2ccccc2OCc2cccc(F)c2)cc1`, the outcome in assay [1], in assay [4] and in assay [6] was inactive. This compound also gave a fluorescence, percent of control (lower = inhibition) in assay [2] of 69.4%. In addition, the GTP binding, percent of control in assay [3] is 68.1%. In assay [5], this compound came in with a GTP binding signal, raw median fluorescence (lower = inhibition) (MCF (arbitrary fluorescence units)) of 0.
For the compound `O=C(O)c1c(C(F)(F)F)ccnc1SCc1ccccc1`, the result in assay [1], in assay [4] and in assay [6] was inactive. This compound yielded a fluorescence, percent of control (lower = inhibition) in assay [2] of 62%. This compound also registered a GTP binding, percent of control in assay [3] of 228%. Further, the GTP binding signal, raw median fluorescence (lower = inhibition) (MCF (arbitrary fluorescence units)) in assay [5] amounted to 55.9.
Consider `CCOC(=O)/C=C1\SCC(=O)N1CCOc1cccc(Br)c1`, for which the compound was called inactive in assay [1], in assay [4] and in assay [6]. The fluorescence, percent of control (lower = inhibition) in assay [2] is 94.9%. Besides, in assay [3], the GTP binding, percent of control amounted to 164%. Further, the GTP binding signal, raw median fluorescence (lower = inhibition) (MCF (arbitrary fluorescence units)) in assay [5] was found to be 185.
Turning to `COc1cc(/C=N/NC(N)=O)cc([N+](=O)[O-])c1O`, the compound was classed as inactive in assay [1], in assay [4] and in assay [6]. This compound also yielded a fluorescence, percent of control (lower = inhibition) in assay [2] of 35.1%. This compound had a GTP binding, percent of control in assay [3] of 78.6%. The GTP binding signal, raw median fluorescence (lower = inhibition) (MCF (arbitrary fluorescence units)) in assay [5] stood at 175.
Regarding `O=C1/C(=C\c2ccc(-c3ccccc3Cl)o2)SC(=S)N1CC1CCCO1` (stereo not given), the compound was called inactive in assay [1], in assay [4] and in assay [6]. In assay [2], this compound showed a fluorescence, percent of control (lower = inhibition) of 29.8%. Also, the GTP binding, percent of control in assay [3] is 35.9%. Also, in assay [5], the GTP binding signal, raw median fluorescence (lower = inhibition) (MCF (arbitrary fluorescence units)) was 116.
Take `COc1cc2c(C)nc3c(c(C)nn3-c3ccccc3)c2cc1OC`: the compound was called inactive in assay [1], in assay [4] and in assay [6]. Besides, in assay [2], the fluorescence, percent of control (lower = inhibition) was 32.3%. Also, the GTP binding, percent of control in assay [3] was 71.7%. Also, the GTP binding signal, raw median fluorescence (lower = inhibition) (MCF (arbitrary fluorescence units)) in assay [5] was 167.
On to `COc1cc(/C=N/NC(=O)CN(Cc2ccccc2)S(=O)(=O)c2ccc3c(c2)OCCO3)ccc1O`, for which the compound was called inactive in assay [1], in assay [4] and in assay [6]. The fluorescence, percent of control (lower = inhibition) in assay [2] stood at 40.1%. This compound came in with a GTP binding, percent of control in assay [3] of 52.5%. The compound also displayed a GTP binding signal, raw median fluorescence (lower = inhibition) (MCF (arbitrary fluorescence units)) in assay [5] of 126.
As for `CCn1cc(C(=O)O)c(=O)c2cc(F)c(N/N=C/c3ccccc3[N+](=O)[O-])cc21`, the compound was classed as inactive in assay [1], in assay [4] and in assay [6]. The fluorescence, percent of control (lower = inhibition) in assay [2] came out at 32.3%. In assay [3], the GTP binding, percent of control worked out at 44%. In assay [5], the GTP binding signal, raw median fluorescence (lower = inhibition) (MCF (arbitrary fluorescence units)) was 110.
In the case of `Cc1cc2nc(/C(C#N)=C/c3ccncc3)[nH]c2cc1C`, the outcome in assay [1], in assay [4] and in assay [6] was inactive. For the same compound, the fluorescence, percent of control (lower = inhibition) in assay [2] worked out at 30.6%. For the same compound, the GTP binding, percent of control in assay [3] was found to be 76.7%. In assay [5], the GTP binding signal, raw median fluorescence (lower = inhibition) (MCF (arbitrary fluorescence units)) is 245.
As for `COc1cc(/C=N/Nc2nn3cnnc3c3ccccc23)ccc1O`, the outcome in assay [1], in assay [4] and in assay [6] was inactive. In addition, the fluorescence, percent of control (lower = inhibition) in assay [2] was 50.3%. Further, the GTP binding, percent of control in assay [3] stood at 122%. The GTP binding signal, raw median fluorescence (lower = inhibition) (MCF (arbitrary fluorescence units)) in assay [5] was 90.4.
With `OC(c1ccc(OCc2ccccc2)cc1)c1nnc(-c2ccccc2)o1` (stereo not given), the outcome in assay [1], in assay [4] and in assay [6] was inactive. Also, the fluorescence, percent of control (lower = inhibition) in assay [2] came out at 92.3%. Also, in assay [3], the GTP binding, percent of control was 177%. Moreover, the GTP binding signal, raw median fluorescence (lower = inhibition) (MCF (arbitrary fluorescence units)) in assay [5] amounted to 173.
